The values below come from PubChem BioAssay (NCATS).

“And” between values parts separate entries of the source, which are not always exact repeats. Equal values may be shown once. Results filed as inconclusive are left out. Unmarked numbers belong to inactive results. The source made the active and inactive calls. Calls come from the whole dose curve; as a rule, active = well fitted curve in the direction sought with a large enough effect; inconclusive = small, poorly fitted or top-dose-only effect, or another doubt; inactive = no such curve, though single readings can be large; an effect the other way counts as inactive or inconclusive. Where a SMILES comes first, the peptide text is derived from it. [ ]: non-standard residue; d: D form. The star is where a group is joined. Sta = CC(C)C[C@H](N)[C@@H](O)CC(=O)O; Isovaleryl = CC(C)CC(=O)*

The target in assay [1] is Cytochrome P450 3A7 (Homo sapiens) (UniProt P24462). Description: Cytochrome P450 family 3 subfamily A member 7 (CYP3A7) small molecule antagonists: luciferase biochemical qHTS assay (AID 1963596). Note: % is set by controls: 0 for no effect and ±100 for the full control effect; nearly all actives have a fitted effect of over 40% in size. Conditions: P450-Glo CYP3A7 enzyme luminescence, 1 h; series mostly up to 57.4 µM. The method in brief: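 Compounds were screened in qHTS format for interference with CYP3A7 turnover of a proluciferin substrate. Reactions ran 1 h at room temperature after NADPH regeneration solution was added, then luciferin product was detected by luminescence.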
Sequence of Cytochrome P450 3A7 (Homo sapiens) (P24462 whole entry, looked up): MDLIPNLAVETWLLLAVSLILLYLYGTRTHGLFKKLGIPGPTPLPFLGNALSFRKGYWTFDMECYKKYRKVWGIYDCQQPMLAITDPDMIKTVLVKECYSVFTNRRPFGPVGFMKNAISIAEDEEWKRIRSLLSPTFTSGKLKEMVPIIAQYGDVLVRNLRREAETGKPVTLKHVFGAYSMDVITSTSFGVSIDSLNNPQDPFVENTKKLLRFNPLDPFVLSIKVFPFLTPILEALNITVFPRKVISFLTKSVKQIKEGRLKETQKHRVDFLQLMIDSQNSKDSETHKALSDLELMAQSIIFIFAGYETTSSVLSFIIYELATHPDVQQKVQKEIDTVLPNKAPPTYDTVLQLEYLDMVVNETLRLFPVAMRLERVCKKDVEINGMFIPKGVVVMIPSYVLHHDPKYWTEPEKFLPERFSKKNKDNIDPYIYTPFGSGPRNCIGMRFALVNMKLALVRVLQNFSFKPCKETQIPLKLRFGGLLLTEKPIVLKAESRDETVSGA

Assay [2] is described as follows: Viability qHTS for spleen associated tyrosine kinase inhibitor (SYKi) naive MV4-11 cells (AID 1963823). Note: nearly all actives have a fitted effect of over 40% in size. Note: potency is the fitted concentration of half-maximal effect. The conditions noted are these: MV4-11 AML viability, CellTiter-Glo luminescence, 72 h; series mostly up to 45 µM. The method, boiled down: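 Viability of MV4-11 AML cells lacking prior SYK inhibitor exposure is scored by CellTiter-Glo luminescence following 72 hr compound incubation at 37 C, 5% CO2, seeded at 500 cells per well.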

A short description of assay [3]: Viability qHTS for spleen associated tyrosine kinase inhibitor (SYKi) drug resistant MV4-11 cells (AID 1963824). Note: nearly all actives have a fitted effect of over 35% in size. Note: potency is the fitted concentration of half-maximal effect. Conditions: SYKi-resistant MV4-11 viability, CellTiter-Glo, 72 h; series mostly up to 45 µM. The method in brief: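 SYK-inhibitor-resistant MV4-11 AML cells were seeded at 500 per well onto compound and cultured 72 hours (37 °C, 5% CO2). CellTiter-Glo was then added, and after 10 min at room temperature, luminescence gave viability.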

The nature of assay [4]: Quantitative highthroughput screen to assess conditional lethalithy of NOMO1 cells grown in RPMI1640 with untreated serum (RPMI+s) (AID 1963876).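 Note: 100% = DMSO wells and 0% = empty wells without cells; nearly all actives have a fitted effect of over 35% in size.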 Conditions: NOMO1 AML cells in RPMI+serum, CellTiter-Glo viability, 48 h; series mostly up to 45.8 µM. The method, boiled down:
(§1)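 Each medium arm—HPLM with 10% dialyzed FBS, or RPMI1640 with 5 mM glucose and 10% untreated or dialyzed FBS—was screened against an 11-point, 3-fold compound titration for 48 h at 37 °C, with CellTiter-Glo luminescence as endpoint.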

Assay [5] in a line: Quantitative highthroughput screen to assess conditional lethalithy of NOMO1 cells grown in RPMI1640 with dialyzed fetal bovine serum (RPMI+ds) (AID 1963877).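 Note: 100% = DMSO control wells and 0% = empty wells; nearly all actives have a fitted effect of over 30% in size.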 Conditions: NOMO1 in RPMI+dialyzed FBS viability, ATP luminescence, 48 h; series mostly up to 45.8 µM. The method, boiled down: as §1
A short description of assay [6]: Quantitative highthroughput screen to assess conditional lethalithy of NOMO1 cells grown in Human Plasma-Like Medium with dialyzed fetal bovine serum (HPLM+ds) (AID 1963878).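 Note: 100% = DMSO wells and 0% = empty wells on each plate; nearly all actives have a fitted effect of over 35% in size.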 The conditions noted are these: NOMO1 AML cells in HPLM+ds, CellTiter-Glo viability, 48 h; series mostly up to 45.8 µM. The method in brief:
as §1

The nature of assay [7]: Quantitative highthroughput screen to assess conditional lethalithy of P12 Ichikawa cells grown in Human Plasma-Like Medium with dialyzed fetal bovine serum (HPLM+ds) (AID 1963879). Note: nearly all actives have a fitted effect of over 35% in size. Conditions: ATP luminescence, 48 h; Potency: viability; series mostly up to 45.8 µM. The method in brief: as §1
Assay [8] in a line: Quantitative highthroughput screen to assess conditional lethalithy of P12 Ichikawa cells grown in RPMI1640 with dialyzed fetal bovine serum (RPMI+ds) (AID 1963880). Conditions: ATP luminescence, 48 h; Potency: P12-Ichikawa viability; series mostly up to 45.8 µM. The method in brief: as §1
A short description of assay [9]: Quantitative highthroughput screen to assess conditional lethalithy of P12 Ichikawa cells grown in RPMI1640 with untreated serum (RPMI+s) (AID 1963881). Conditions: ATP luminescence, 48 h; Potency: viability; series mostly up to 45.8 µM. The method, boiled down: as §1
Assay [10] is described as follows: Quantitative highthroughput screen to assess conditional lethalithy of SEM cells grown in Human Plasma-Like Medium with dialyzed fetal bovine serum (HPLM+ds) (AID 1963882). Note: nearly all actives have a fitted effect of over 35% in size. Note: potency is the fitted concentration of half-maximal effect. Conditions: SEM B-ALL cells in HPLM+ds, CellTiter-Glo viability, 48 h; series mostly up to 45.8 µM. The method, boiled down:
as §1

A short description of assay [11]: Quantitative highthroughput screen to assess conditional lethalithy of SEM cells grown in RPMI1640 with dialyzed fetal bovine serum (RPMI+ds) (AID 1963884). The conditions noted are these: SEM B-ALL cells, RPMI+dialyzed FBS, CellTiter-Glo viability, 48 h; series mostly up to 45.8 µM. The method in brief:
as §1

The nature of assay [12]: Cellular viability qHTS for adrenocortical cancer (ACC) cell line SW-13 (AID 1963989).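 Note: cells grown in serum-free medium with ITS supplement; % is set by controls: 0 for no effect and ±100 for the full control effect; nearly all actives have a fitted effect of over 65% in size.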 The conditions noted are these: SW-13 ACC cells viability, CellTiter-Glo, 48 h; activity (max response): stronger effect = lower value. The method, boiled down: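 SW-13 cells in ITS-supplemented serum-free DMEM were plated overnight, then exposed for 48 h at 37C to compound titrations (up to 46 uM final). Viability was read by CellTiter-Glo luminescence; four-parameter logistic fits gave IC50 and efficacy.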

The nature of assay [13]: Cellular viability qHTS for adrenocortical cancer (ACC) cell line NCI-H295R (AID 1963990).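 Note: 0% = DMSO only wells and -100% = full killing with cytotoxic reference compound; nearly all actives have a fitted effect of over 60% in size.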 Conditions: CellTiter-Glo ATP luminescence, 48 h; series mostly up to 46.1 µM. The method, boiled down:
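Luminescent ATP read-out (CellTiter-Glo, 20 min RT) after 48 h drug exposure of NCI-H295R cells; a titration up to 46 uM final. Data normalized to doxorubicin (100% inhibition) and DMSO (0%); 4-parameter fit gives IC50, max response.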

Assay [14] can be described thus: Quantitative highthroughput screen to assess conditional lethalithy of SEM cells grown in RPMI1640 with unreated serum (RPMI+s) (AID 1963883).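 For Viability: 100% = DMSO wells and 0% = empty wells without cells.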 Note: nearly all actives have a fitted effect of over 35% in size. Note: potency is the fitted concentration of half-maximal effect. The conditions noted are these: SEM B-ALL cells, CellTiter-Glo viability, 48 h; series mostly up to 45.8 µM. The method, boiled down: as §1

Turning to `CN(C)c1cc(NC(=O)CNC(C)(C)C)c(O)c2c1C[C@@H]1C[C@H]3[C@H](N(C)C)C(=O)C(C(N)=O)=C(O)[C@@]3(O)C(=O)C1=C2O`, the Potency entry in assay [1], in [2], in assay [3], in assay [4], in [5] and in assay [6] was “inactive” in each case. In addition, the Potency result in [7], in assay [8], in assay [9], in assay [10] and in assay [11] was “inactive” each time.
Take `N=c1nc(N2CCCCC2)cc(N)n1O`: the Potency entry in [1], in assay [2], in assay [3], in assay [4], in assay [5] and in [6] was “inactive” throughout. The Potency entry in assay [7], in [8], in assay [9] and in assay [13] was “inactive” throughout. Also, the activity (max response) in [12] was 5.33%.
For `Clc1cccc(Cl)c1NC1=NCCN1`, the Potency result in assay [1], in [2], in [3], in assay [4], in assay [5] and in assay [6] was “inactive” each time. Besides, the Potency entry in assay [7], in [8], in [9], in assay [10], in [14] and in [11] was “inactive” each time. Also, the Potency entry in [13] is “inactive”.
In the case of `COc1nc(N)nc2c1ncn2[C@@H]1O[C@H](CO)[C@@H](O)[C@@H]1O`, the Potency result in assay [1], in assay [2], in assay [3], in [4], in assay [5] and in assay [6] was “inactive” each time. For the same compound, the Potency entry in [7], in assay [8], in [9], in assay [10], in assay [14] and in assay [11] was “inactive” in each case. Moreover, the Potency result in [13] was “inactive”. For the same compound, in assay [12], the activity (max response) is -9.37%.
On to `Cc1nnc(C(=O)NC(C)(C)c2nc(C(=O)NCc3ccc(F)cc3)c(O)c(=O)n2C)o1`, for which the Potency result in [1], in [2], in assay [3], in assay [4], in [5] and in [6] was “inactive” each time. For the same compound, the Potency entry in [7], in assay [8], in assay [9], in assay [10], in [14] and in assay [11] was “inactive” each time. For the same compound, in assay [13], the Potency result was “inactive”. In addition, the activity (max response) in assay [12] was 8% and 11.5%.
For the compound `CCOC(=O)C(C)(C)Oc1ccc(Cl)cc1`, the Potency result in assay [1], in assay [2], in assay [3], in assay [4], in [5] and in assay [6] was “inactive” throughout. Moreover, the Potency entry in assay [7], in assay [8], in assay [9], in [10] and in [13] was “inactive” throughout. Moreover, the activity (max response) in assay [12] is 0.705% and -17.8%.
`CCCCOc1c(C(=O)c2c(F)cc(C)cc2F)cnc2n[nH]cc12`: the Potency result in assay [1], in assay [4], in assay [5], in assay [6], in [7] and in [8] was “inactive” each time. For the same compound, the Potency result in assay [9] is “inactive”. The Potency in [2] is 651 nM (active) and 1.32 µM (active); in [3], 461 nM (active) and 468 nM (active). In assay [12], the activity (max response) was -11.6%.
As to `CC(C)CC(=O)N[C@H](C(=O)N[C@H](C(=O)N[C@@H](CC(C)C)[C@@H](O)CC(=O)N[C@@H](C)C(=O)N[C@@H](CC(C)C)[C@@H](O)CC(=O)O)C(C)C)C(C)C` (Isovaleryl-VV[Sta]A[Sta]-OH), the Potency result in assay [1], in assay [2], in assay [3], in assay [4], in assay [5] and in [6] was “inactive” throughout. The Potency result in [7], in [8], in assay [9] and in [13] was “inactive” each time. Moreover, the Potency in assay [14] was 26.4 µM (active). In addition, the activity (max response) in assay [12] was 4.2% and -6.21%.
Turning to `O=C(c1ccc(C(=O)N2CCC(N3CCCC3)CC2)c(Nc2ccccc2)c1)N1CCC(N2CCCC2)CC1`, the Potency result in assay [1], in assay [2], in assay [3], in assay [4], in assay [5] and in [6] was “inactive” throughout. Moreover, the Potency entry in [7], in [8], in assay [9], in assay [10], in [14] and in [11] was “inactive” in each case. The Potency result in [13] is “inactive”. The activity (max response) in [12] was 11.8%.
As to `COc1ccc(-c2ccc3cc(C(=O)O)ccc3c2)cc1C12CC3CC(CC(C3)C1)C2`, the Potency result in assay [1], in [4], in assay [5], in [6], in assay [7] and in assay [8] was “inactive” in each case. Also, the Potency entry in assay [9], in assay [14], in assay [11] and in assay [13] was “inactive” in each case. In addition, the Potency in assay [2] is 211 nM (active); in assay [3], 1.32 µM (active). The activity (max response) in [12] is -2.5% and -9.37%.
Turning to `CCn1cc(C(=O)O)c(=O)c2cc(F)c(N3CCNC(C)C3)c(F)c21` (configuration not stated), the Potency entry in assay [1], in assay [2], in [3], in assay [4], in assay [5] and in assay [6] was “inactive” throughout. For the same compound, the Potency result in assay [7], in assay [8], in assay [9], in assay [10], in assay [11] and in assay [13] was “inactive” throughout. In [12], the activity (max response) was -4.05% and -10.4%.
With `O=C1CCC(N2C(=O)c3ccccc3C2=O)C(=O)N1` (configuration not stated), the Potency entry in [1], in assay [2], in assay [3], in [4], in [5] and in assay [6] was “inactive” throughout. The Potency entry in assay [7], in assay [8], in [9], in assay [10], in [11] and in assay [13] was “inactive” throughout. For the same compound, the activity (max response) in [12] was 13.3% and -15.2%.
On to `NC(=O)c1cccnc1`, for which the Potency entry in [1], in assay [2], in assay [3], in [4], in assay [5] and in assay [6] was “inactive” each time. Further, the Potency entry in assay [7], in assay [8], in assay [9] and in [13] was “inactive” each time. Also, in assay [10], the Potency is 16.6 µM (active). The activity (max response) in assay [12] is -8.19% and 2.22%.
For the compound `O=C(O)CSCC(=O)NC1CCSC1=O` (configuration not stated), the Potency result in [1], in assay [2], in assay [3], in [4], in [5] and in [6] was “inactive” throughout. For the same compound, the Potency result in assay [7], in [8], in [9], in assay [10], in assay [14] and in assay [11] was “inactive” each time. Also, the Potency result in [13] was “inactive”. For the same compound, the activity (max response) in [12] was 1.69% and -8.03%.
Regarding `C[C@@H](c1ncncc1F)[C@](O)(Cn1cncn1)c1ccc(F)cc1F`, the Potency entry in [1], in [2], in assay [3], in assay [4], in assay [5] and in [6] was “inactive” in each case. Also, the Potency result in assay [7], in assay [8], in assay [9], in [10] and in assay [13] was “inactive” throughout. The activity (max response) in [12] was -12.4%.
`N[C@@H]1CONC1=O`: the Potency result in assay [1], in [2], in [3], in assay [4], in assay [5] and in assay [6] was “inactive” each time. The Potency entry in [7], in assay [8], in [9], in [10], in assay [14] and in assay [11] was “inactive” throughout. Moreover, in assay [13], the Potency result was “inactive”. Further, the activity (max response) in assay [12] was 0.98% and -6.89%.
